Experimental data taken from PubChem BioAssay (NCI).
This is part of a sample that, as a whole, favours compounds with a hit. Of some 83,000 tested, about 20% had one in any assay.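 48-hour exposure, single concentration, 96-well plates; percent growth endpoint where 0 means no net growth. Active: below 10.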 A number with no mark means an inactive call. Calls of active or inactive are those of the source.

Test system: MDA-MB-435 melanoma
Assay: NCI-60 one-dose screen, 48 h (100 = growth as untreated, 0 = no growth, -100 = all killed)
Settings: 10 µM unless noted

Structure (SMILES) | growth
O=C(CCCCCNC(=O)c1cc(=O)c(O)co1)Nc1ccccc1 | 100%
CCOC(=O)c1c(C)nc2ccccc2c1/C=C/c1ccccc1 | 70.2%
COc1cccc(-c2cc(-c3cccc(Cl)c3)c(C#N)c(=O)[nH]2)c1 | 4.96% (active)
CN(CCCNC(=O)CCOCCOCCOCCNC(=O)Cc1ccc2ccc3cccc4ccc1c2c34)CCCNc1cc(-c2ccc3ccccc3c2)nc2ccccc12 | -79.6% (active)
Cc1ccc2nc(/C(C#N)=C(/CCCO)NC(Cc3ccccc3)C(=O)OCc3ccccc3)[nH]c(=O)c2c1 (centres undefined) | 89.5%
NS(=O)(=O)c1ccc(-c2cc(-c3nnc(SCC(=O)Nc4ccc(C(=O)/C=C/c5ccc(Cl)cc5)cc4)n3-c3ccccc3)c3ccccc3n2)cc1 | 94%
COC(=O)c1cc(Br)ccc1O | 116%
COc1ccc(-c2cc(-c3ccccc3)nc(N3CCN(CCNc4ccnc5cc(Cl)ccc45)CC3)n2)cc1 | -72.1% (active)
CCCCNC(=O)Oc1ccc(/C(=C(/C)Cc2ccc(OC)cc2)c2ccc(OCCN3CCCCCC3)cc2)cc1 | 90.5%
O=C(N=Nc1c(O)[nH]c2ccccc12)Nc1ccc(F)cc1 | 98.3%
O=[N+]([O-])c1ccc(-c2cn3nc(-c4c[nH]c5ccccc45)sc3n2)cc1 | 107%
CN(C)c1ccc(/C=C(\C#N)c2cc3ccccc3[nH]2)cc1 | -25.4% (active)
CC(=O)/C(=C/c1ccc([N+](=O)[O-])cc1)C(=O)c1ccccc1 | 77.3%
CCOC(=O)c1nn(CC(O)c2ccccc2)c(NC(=O)Nc2cccc(F)c2)c1C (centres undefined) | 99.9%
CO[C@H](C(=O)[C@@H](O)[C@@H](C)O)[C@@H]1Cc2cc3cc(O[C@H]4C[C@@H](O[C@H]5C[C@@H](O)[C@H](O)C(C)O5)[C@H](O)C(C)(O)O4)cc(O)c3c(O)c2C(=O)[C@H]1O[C@H]1C[C@@H](O[C@H]2C[C@@H](O[C@H]3C[C@@H](OC)[C@H](O)C(C)O3)[C@@H](O)C(C)O2)[C@H](O)C(C)O1 (some centres undefined) | 24.8%
CCN(CC)CCCN1C(=O)c2c(c(C)c3c(oc4ccc(O)cc43)c2C)C1=O | 93.4%
O=C(Nc1ccccc1N1CCCC1=O)c1oc2ccc(F)cc2c1-c1cnn(-c2ccccc2)c1 | 62.2% [50 µM]
O=C(C1CCCCC1)[C@@H]1[C@]2(C(=O)NC3CCCCC32)[C@@H]2CCCN2[C@@]12C(=O)NC1CCC(Cl)CC12 (some centres undefined) | -91% [100 µM] (active)
C=C(C)[C@@H]1CC[C@]2(COC(C)=O)CC[C@]3(C)[C@H](CC[C@@H]4[C@@]5(C)CCCN(C(C)=O)C(C)(C)[C@@H]5CC[C@]43C)[C@@H]12 | 4.85% (active)
